Screening results (PubChem)
BoNT A protease: blocks Botulinum neurotoxin A light chain protease; multiplex microsphere protease substrate cleavage, flow cytometry; inhibition, % at 10 µM; 0.17% of 360,000 active; AID 588499
Bead autofluor: counter-screen for toxin protease inhibitors: compound fluorescence; compound autofluorescence counterscreen, microsphere flow cytometry; stronger effect = higher value; fluorescence intensity (test concentration not listed); 3.1% of 360,000 active; AID 624483; in the data active = fluorescence intensity above about 16000; inconclusive = no clear call, values can overlap the other calls
Anthrax LF inh2: inhibitors of Bacillus anthracis lethal factor protease; P15917; multiplex microsphere protease cleavage assay, LF; inhibition, % at 10 µM; 0.12% of 360,000 active
CCHF vOTU inh-1: blocks the CCHF virus ovarian tumor domain protease. inhibition, % at 11.5 µM. AID 651958. CCHFV vOTU protease, Pep-AMC fluorescence. 0.55% of 370,000 active; in the data active = inhibition above about 30%
BoNT-F LC inh: BoNT F light chain protease inhibition. Multiplex microsphere protease cleavage assay, flow cytometry. inhibition, % at 10 µM. 0.22% of 360,000 active; in the data active = inhibition above about 35%, passing the limit was not always enough; inconclusive = no clear call, values can overlap the other calls
SARS 3CLpro inh: SARS-CoV 3CLpro protease inhibition; P0C6X7; recombinant SARS-CoV 3CLpro, quenched FRET peptide cleavage; inhibition, % at 6 µM; 0.14% of 290,000 active; AID 1706; in the data active = inhibition above about 12%
CCHF vOTU inh-2: confirmation of CCHF virus vOTU protease inhibitors; 17% of 1,900 active; Recombinant CCHFV vOTU, Pep-AMC fluorescence; AID 686976; inhibition, % at 11.5 µM; shares compounds with CCHF vOTU inh-1; in the data active = inhibition above about 30%
Hits are given with their value; . = inactive; ? = inconclusive; / = no result shown. In the library only some 3.9% were active in any assay of this set; here they are far more common. Rule as the data show it, unless noted: active = inhibition above about 30%; inconclusive = no clear call, values can overlap the other calls; inactive = below that.

SMILES | BoNT A protease | Bead autofluor | Anthrax LF inh2 | CCHF vOTU inh-1 | BoNT-F LC inh | SARS 3CLpro inh | CCHF vOTU inh-2
CC(=O)Nc1cccc(NC(=O)c2ccc(Br)cc2)c1 | . | . | . | . | . | . | /
O=C(O)c1cccc(NC2=C(N3CCOCC3)C(=O)c3ccccc3C2=O)c1 | . | . | . | 79 | . | . | 93
COc1cc(/C=N/N=C2/NC(=O)C(CC(=O)O)S2)ccc1OCc1ccc(Cl)cc1 (stereo not drawn) | . | . | . | 34 | . | . | .
O=C(Nc1ccc(NS(=O)(=O)c2ccccc2)cc1)c1ccccc1 | . | . | . | . | . | . | /
O=C(Nc1ccccc1O)C(c1ccccc1)c1ccccc1 | . | . | . | . | . | . | /
Cc1ccc(C)n1-c1ccc(-c2nnco2)cc1 | . | . | . | / | . | . | /
O=C(NN1CCN(Cc2ccccc2)CC1)c1ccc(Cl)cc1 | . | . | . | . | . | . | /
O=C(NCc1ccco1)c1cc2n(n1)C(C(F)(F)F)CC(c1ccc(F)cc1)N2 (stereo not drawn) | . | . | . | . | . | . | /
COc1ccc(-c2c(-c3ccccc3)c(C(=O)C(=O)NCCCN(C)C)n3ccc4cc(OC)c(OC)cc4c23)cc1OC | . | . | . | 33 | . | . | .
CCn1nnc2cc(C(=O)O)ccc21 | . | . | . | . | . | . | /
Cc1nc(N[C@@H](Cc2ccccc2)C(=O)O)c2oc3ccccc3c2n1 | . | . | . | . | . | . | /
Cc1ccc(CN(C(=O)C(F)(F)F)C(C(=O)NC2CCCCC2)c2ccco2)cc1 (stereo not drawn) | . | . | . | 29.8 | ? | . | .
O=C(c1ccccc1)c1coc2c1C(=O)c1ccccc1C2=O | . | . | . | 33.5 | . | . | 58.7
COc1ccc(CCN(C)C(=O)c2ccc(C)c(S(=O)(=O)N3CCCCC3)c2)cc1OC | . | . | . | . | . | / | /
O=C(/C=C/c1cccc(Cl)c1)OCC(=O)c1ccc[nH]1 | . | . | . | 35 | . | / | .
O=C(CSc1ncccc1-c1nc2ccccc2[nH]1)NC1CC1 | . | . | . | . | . | . | /
O=C1CCCCC1CCS(=O)(=O)NCc1ccccc1 (stereo not drawn) | / | / | / | . | / | / | /
C[C@@H]1ON(C)[C@H]2C[C@H]3c4[nH]c5c(-c6ccccc6)cccc5c4CCN3C[C@@H]12 | / | / | / | . | / | / | /
COc1cc2c(cc1NCc1ccccn1)oc1ccccc12 | . | . | . | 29.7 | . | . | .
Nc1ncnc2oc(-c3ccco3)c(-c3ccco3)c12 | . | . | . | 33.5 | . | . | .
COc1cc(CCc2ccccc2)c(C(=O)O)c(O)c1C/C=C(/C)CCC=C(C)C | . | . | . | 35.7 | . | / | 46.7
COC(=O)C1=C(C)N(Cc2cccc(C(F)(F)F)c2)C(=NCc2ccc(C(F)(F)F)cc2)NC1c1cccc(F)c1 (stereo not drawn) | / | / | / | 38.1 | / | / | .
Cc1ccc(-c2cc(NC(=O)CCl)n(-c3ccccc3)n2)cc1 | . | . | . | . | . | . | /
CCOC(=O)N1CCN(C(=O)C[C@H]2C[C@@]3(C(=O)OC)C(=C[C@H](COCc4ccccc4)O[C@@H]3C)N(Cc3ccc(Cl)cc3Cl)C2=O)CC1 | / | / | / | . | / | / | /
O=C1Nc2ccccc2-n2nnnc2C1N1CCN(c2ccc(C(F)(F)F)cc2[N+](=O)[O-])CC1 (stereo not drawn) | / | / | / | 32 | / | / | .
SMILES | BoNT A protease | Bead autofluor | Anthrax LF inh2 | CCHF vOTU inh-1 | BoNT-F LC inh | SARS 3CLpro inh | CCHF vOTU inh-2
CCc1nc2c(OCC3CCCCC3)cccn2c1N(C)C(=O)c1ccccc1F | . | . | . | 31.0 | . | / | .
Cc1[nH][nH]c(=O)c1C(c1c(C)[nH][nH]c1=O)c1cn(Cc2cccc3ccccc23)c2ccccc12 | . | . | . | 48 | . | . | .
O=C(CCN1C(=O)/C(=C/c2ccco2)SC1=S)Nc1ccc(O)cc1C(=O)O | . | . | . | . | . | . | /
COC(=O)c1cc2c(c3c4cc(C)ccc4n(S(=O)(=O)c4ccc(C)cc4)c13)C(=O)N(Cc1ccc(N(C)C)cc1)C2 | / | / | / | . | / | / | /
COc1ccc(NC(=O)C[C@H]2C(=O)N(c3ccccc3)C[C@@H]2C)cc1 | . | . | . | . | . | / | /
Cc1ccc(Cl)cc1N1CCN(C(=O)COc2ccc3c(c2)CCC3)CC1 | . | . | . | 30 | . | . | .
COc1ccc(O)c(/C=C2/SC(=S)N(Cc3ccccc3)C2=O)c1 | . | . | . | . | ? | . | /
O=C(Nc1ccncc1)c1ccc(Cl)c(S(=O)(=O)N2CCCCC2)c1 | . | ? | . | . | . | / | /
Cc1ccccc1C(=O)N(Cc1ccccn1)CC1CCCO1 (stereo not drawn) | / | / | / | . | / | / | /
O=C(O)c1cc(N2N=C(C(F)(F)F)/C(=C/C=C/c3ccco3)C2=O)ccc1Cl | . | . | . | 63.4 | . | . | 44.0
COC(=O)[C@]12C[C@H](CC(=O)N3CCC(c4ccccc4)CC3)C(=O)N(Cc3ccc4c(c3)OCO4)C1=C[C@H](C(C)(C)C)O[C@@H]2C | / | / | / | 30 | / | / | .
CCOC(=O)C(=CNc1cc(C)nn1-c1ccc(C)cc1)C(=O)OCC | . | . | . | 30 | . | . | .
CN(C)CCCN1c2ccc([N+](=O)[O-])cc2CCc2cc([N+](=O)[O-])ccc21 | . | . | . | 35.4 | . | / | .
CC(=O)CC[C@@H]1CC[C@]2(CCCN(S(=O)(=O)C3CCCCC3)C2)O1 | / | / | / | . | / | / | /
O=C(NC(Cc1c[nH]c2ccccc12)C(=O)NCCCN1CCOCC1)c1cccs1 (stereo not drawn) | . | . | . | . | . | . | /
CCCCNC(=O)c1ccc2c(c1)ncn2C1CCCCC1 | . | . | . | . | . | . | /
Cc1oc(-c2cccc3ccccc23)nc1CN1CCC[C@H]1CO | . | . | . | . | . | . | /
CCCCCCCCN1C(=O)[C@@H](CC(=O)N2CCOCC2)C[C@@]2(C(=O)OC)C1=C[C@H](C(C)(C)C)O[C@@H]2C | / | / | / | 31 | / | / | .
CCc1nn(CC(=O)NCCCN(CC)Cc2ccccc2)c(=O)c2cc3sccc3n12 | . | . | . | 34.9 | . | . | .
O=C(NC1CCCCC1)C1(c2ccccc2)CC1(Cl)Cl (stereo not drawn) | . | . | . | . | . | . | /
Cc1ccc2cc(C(c3nnnn3CC3CCCO3)N3CCc4ccccc4C3)c(=O)[nH]c2c1 (stereo not drawn) | . | 22554 | . | 84 | . | . | .
C[N+]1(C)CCC(=C2c3ccccc3CC(=O)c3sccc32)CC1 | . | . | . | 32 | . | . | .
CCc1nc2c(OCCC3CCCCC3)cccn2c1N(C)C(=O)c1ccc(C)cc1 | . | . | . | 37.2 | . | / | .
CCN1CCN(C2=C(NS(=O)(=O)c3ccc(Br)cc3)C(=O)c3ccccc3C2=O)CC1 | . | . | . | 78 | . | . | .
CCOc1ccc(C2/C(=C(/O)c3ccc4c(c3)CC(C)O4)C(=O)C(=O)N2CCCn2ccnc2)cc1OCC (stereo not drawn) | . | . | . | . | . | . | /
COc1ccc(CCNC(=O)c2cccc(S(=O)(=O)N3CCCCCC3)c2)cc1 | . | . | . | . | . | / | /
Cc1ccc(C)c(NC(=O)CCN2CCN(CCO)CC2)c1 | . | . | . | . | . | . | /
